Experimental data published in paper PMC4336329 (PLoS ONE, 2015).
Among all 310,000 compounds or so, about 14,000 (4.5%) showed an effect of 50% or more. Effects have a minus sign here. The list comes from a sample in which strong results are over-represented; it also holds similar structures and randomly drawn compounds.

The molecules below were run against human ether-à-go-go-related gene (hERG) potassium channel (human, UniProt Q12809) (assay: primary screen, population patch clamp on CHO cells stably expressing hERG; higher = less effect of the substance).
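Note: peak tail current of the secondary pulse compared with the same well before compound.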

Sequence of human ether-à-go-go-related gene (hERG) potassium channel (Q12809 whole entry, looked up): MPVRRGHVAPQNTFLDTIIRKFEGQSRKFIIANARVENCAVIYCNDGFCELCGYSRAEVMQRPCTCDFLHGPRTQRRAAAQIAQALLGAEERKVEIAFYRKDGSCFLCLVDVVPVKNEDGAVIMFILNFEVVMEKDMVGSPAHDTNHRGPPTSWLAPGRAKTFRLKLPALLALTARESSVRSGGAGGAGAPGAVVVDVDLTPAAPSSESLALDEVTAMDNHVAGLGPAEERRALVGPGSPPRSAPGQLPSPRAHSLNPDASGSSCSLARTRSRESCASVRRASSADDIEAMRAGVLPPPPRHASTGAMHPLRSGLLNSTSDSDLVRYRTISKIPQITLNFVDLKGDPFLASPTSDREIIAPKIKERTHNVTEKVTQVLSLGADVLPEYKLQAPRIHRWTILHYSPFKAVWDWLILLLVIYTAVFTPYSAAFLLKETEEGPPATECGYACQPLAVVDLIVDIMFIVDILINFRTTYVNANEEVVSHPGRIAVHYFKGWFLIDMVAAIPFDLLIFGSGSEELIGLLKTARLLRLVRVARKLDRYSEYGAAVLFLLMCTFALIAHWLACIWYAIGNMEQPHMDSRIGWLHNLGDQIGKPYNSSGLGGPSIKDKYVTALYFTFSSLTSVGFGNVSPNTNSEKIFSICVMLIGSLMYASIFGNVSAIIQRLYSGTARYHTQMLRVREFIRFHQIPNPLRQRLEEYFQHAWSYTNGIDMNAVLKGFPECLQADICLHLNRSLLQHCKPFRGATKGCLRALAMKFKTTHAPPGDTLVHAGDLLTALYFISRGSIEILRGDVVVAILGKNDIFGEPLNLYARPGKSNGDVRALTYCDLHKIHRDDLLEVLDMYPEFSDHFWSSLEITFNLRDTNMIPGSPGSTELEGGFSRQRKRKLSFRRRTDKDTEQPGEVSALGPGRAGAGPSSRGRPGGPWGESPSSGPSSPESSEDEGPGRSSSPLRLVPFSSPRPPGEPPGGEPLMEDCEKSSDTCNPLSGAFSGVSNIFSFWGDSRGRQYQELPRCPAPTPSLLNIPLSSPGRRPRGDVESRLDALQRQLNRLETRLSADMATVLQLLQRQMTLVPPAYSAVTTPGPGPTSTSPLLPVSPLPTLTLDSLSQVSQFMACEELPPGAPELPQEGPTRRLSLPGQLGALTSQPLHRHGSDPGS

Row | SMILES | hERG current change (%, negative = inhibition) at 10uM
1 | CCCCCCn1c(O)c(C(C)=NC)c(=O)[nH]c1=O | 1.56%
2 | CCOC(=O)C1CCCN(C(=O)c2ccc(C)c(S(=O)(=O)N3CCCCC3)c2)C1 (stereo not shown) | -25.3%
3 | CC(=O)N1CCN(c2nc3ccc(Br)cc3s2)CC1 | -49.4%
4 | Cn1c(=O)c2c(nc(N3CCCCC3)n2C)n(C)c1=O | -21.5%
5 | COc1cc2nc(C3CCC3)n(NC(=O)C(OC(C)=O)c3ccccc3)c(=O)c2cc1OC (stereo not shown) | 9.45%
6 | O=c1cc(CN2CCN(Cc3ccccc3)CC2)c2cc3c(cc2o1)CCC3 | -51%
7 | Cc1ccc(Oc2nnc(-c3ccccc3)c3ccccc23)cc1 | -2.98%
8 | N#CC1=C(SCc2ccccc2)NC(=O)C(C#N)C12CCCC2 (stereo not shown) | 1.97%
9 | COc1ccc(C(CCN2CCCC2)c2c(OC)cc(OC)c3c(-c4ccccc4)cc(=O)oc23)cc1 (stereo not shown) | -52.7%
10 | COc1ccc(C/C(N)=N/OC(=O)c2cccs2)cc1 | 12.8%
11 | COc1ccc(S(=O)(=O)N2CCCCCC2)cc1C(=O)N1CCN(c2ccccc2O)CC1 | -70.6%
12 | Cc1ccc(NC(=O)CSc2ccc(-c3ccco3)nn2)c(C)c1 | -24.4%
13 | Cc1nnc(NC(=O)c2ccc(S(=O)(=O)N3CCc4ccccc4C3)cc2)o1 | 8.81%
14 | NC(=O)c1cc([N+](=O)[O-])ccc1NCc1cnccn1 | -12.9%
15 | Cc1oc(-c2ccccc2Cl)nc1CS(=O)CC(=O)NC1CC1 (stereo not shown) | 7.58%
16 | CC1CCCN(CCCNC(=O)C2CC(=O)N(c3ccc(F)c(Cl)c3)C2)C1 (stereo not shown) | -37.9%
17 | CSc1ccc(C2Nc3ccccc3-c3cc(C)nn32)cc1 (stereo not shown) | -3.75%
18 | Cc1ccc(-n2cc3c(=O)n(C)c(=O)n(C)c3c2)cc1C | -6.21%
19 | N=c1c(S(=O)(=O)c2ccc(Cl)cc2)cc2c(=O)n3ccccc3nc2n1Cc1cccnc1 | -35.5%
20 | COc1ccc2c(=O)c3c(=O)n(Cc4ccco4)c(-c4ccco4)nc3oc2c1 | -62.4%
21 | O=C(NCCCN1CCOCC1)c1cccc(S(=O)(=O)N2CCc3ccccc3C2)c1 | -17%
22 | CCn1c(C)[n+](CC)c2ccc(C(=O)N(C)c3ccccc3)cc21.[I-] | 37.4%
23 | COc1ccc(-c2[nH]ncc2CN2C[C@@H]3CCC[C@H]2C3)c(F)c1 | 8.16%
